# According to PubChem BioAssay (NCATS):
# Records with an inconclusive call do not appear. Entries that show only a call come without a potency. The source made the active and inactive calls. Calls come from the whole dose curve; as a rule, active = well fitted inhibition curve with a large enough effect; inconclusive = small, poorly fitted or top-dose-only effect; inactive = flat fitted curve, though single readings scatter.
# Assays:
# Assay in all cases: qHTS profiling for inhibitors of Plasmodium falciparum proliferation (AID 504749); note: nearly all actives have a fitted effect of over 60% in size
# Details in all cases: P. falciparum in erythrocytes, SYBR Green DNA, 72 h; series mostly up to 28.7 µM
# [1] = test system: AA1029
# Method in brief: (§1)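 Parasite proliferation within erythrocytes, 72 h exposure. Endpoint: SYBR Green I fluorescence after overnight lysis at room temperature. Controls: 0.29 uM artemisinin, DMSO.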
# [2] = test system: ATS95
# Method in brief: as §1
# [3] = test system: C2A
# Method in brief: as §1
# [4] = test system: CP211
# Method in brief: as §1
# [5] = test system: CP215
# Method in brief: as §1
# [6] = test system: CP217
# Method in brief: as §1
# [7] = test system: CP250
# Method in brief: as §1
# [8] = test system: CP252
# Method in brief: as §1
# [9] = test system: CP256
# Method in brief: as §1
# [10] = test system: CP265
# Method in brief: as §1
# [11] = test system: CP268
# Method in brief: as §1
# [12] = test system: CP297
# Method in brief: as §1
# [13] = test system: CP315
# Method in brief: as §1
# [14] = test system: CP325
# Method in brief: as §1
# [15] = test system: CP329
# Method in brief: as §1
# [16] = test system: N140
# Method in brief: as §1
# [17] = test system: PAD
# Method in brief: as §1
# [18] = test system: SC27B
# Method in brief: as §1
# [19] = test system: TAB113
# Method in brief: as §1
# [20] = test system: TAB165
# Method in brief: as §1
# Potency is the fitted concentration of half-maximal effect.
Compound,Potency [1],Potency [2],Potency [3],Potency [4],Potency [5],Potency [6],Potency [7],Potency [8],Potency [9],Potency [10],Potency [11],Potency [12],Potency [13],Potency [14],Potency [15],Potency [16],Potency [17],Potency [18],Potency [19],Potency [20]
OC[C@@H]1O[C@](CO)(O[C@H]2O[C@H](CO)[C@@H](O)[C@H](O)[C@H]2O)[C@H](O)[C@H]1O,inactive,inactive,inactive,inactive,inactive,inactive,inactive,inactive,inactive,inactive,inactive,inactive,inactive,inactive,inactive,inactive,inactive,inactive,inactive,inactive
CCCCCCCCCCCC(=O)OCC(O)C1OCC(O)C1O (stereo not given),inactive,inactive,inactive,inactive,inactive,inactive,inactive,inactive,inactive,inactive,inactive,inactive,inactive,inactive,inactive,inactive,inactive,inactive,inactive,inactive
Cc1onc(-c2c(F)cccc2Cl)c1C(=O)NC1C(=O)N2C1SC(C)(C)C2C(=O)O (stereo not given),inactive,inactive,inactive,inactive,inactive,inactive,inactive,inactive,inactive,inactive,inactive,inactive,inactive,inactive,inactive,inactive,inactive,inactive,inactive,inactive
CO[C@H]1C[C@@H]2CC[C@@H](C)[C@@](O)(O2)C(=O)C(=O)N2CCCC[C@H]2C(=O)O[C@H]([C@H](C)C[C@@H]2CC[C@@H](O)[C@H](OC)C2)CC(=O)[C@H](C)/C=C(\C)[C@@H](O)[C@@H](OC)C(=O)[C@H](C)C[C@H](C)/C=C/C=C/C=C/1C,2.51 µM (active),3.98 µM (active),3.55 µM (active),4.26 µM (active),1.69 µM (active),3.16 µM (active),3.55 µM (active),2.82 µM (active),4.47 µM (active),3.16 µM (active),4.78 µM (active),4.26 µM (active),4.26 µM (active),5.36 µM (active),4.26 µM (active),1.58 µM (active),1 µM (active),2.51 µM (active),2.51 µM (active),1.78 µM (active)
CC(CCC(=O)O)C1CCC2C3C(=O)C[C@@H]4CC(=O)CC[C@@]4(C)C3CC(=O)[C@]12C (stereo not given in full),inactive,inactive,inactive,inactive,inactive,inactive,inactive,inactive,inactive,inactive,inactive,inactive,inactive,inactive,inactive,inactive,inactive,inactive,inactive,inactive
CC[C@@H]1/C=C(\C)C[C@H](C)C[C@H](OC)[C@H]2O[C@@](O)(C(=O)C(=O)N3CCCC[C@H]3C(=O)O[C@H](/C(C)=C/[C@@H]3CC[C@H](Cl)[C@H](OC)C3)[C@H](C)[C@@H](O)CC1=O)[C@H](C)C[C@@H]2OC,inactive,inactive,inactive,inactive,inactive,inactive,inactive,inactive,inactive,inactive,inactive,inactive,inactive,inactive,inactive,inactive,inactive,inactive,inactive,inactive
CCN1CCN(C(=O)NC(C(=O)NC2C(=O)N3C(C(=O)O)=C(CSc4nnnn4C)CSC23)c2ccc(O)cc2)C(=O)C1=O (stereo not given),inactive,inactive,inactive,inactive,inactive,inactive,inactive,inactive,inactive,inactive,inactive,inactive,inactive,inactive,inactive,inactive,inactive,inactive,inactive,inactive
CCCCC(=O)O[C@]1(C(=O)CO)CCC2C3CCC4=CC(=O)CCC4(C)C3C(O)CC21C (stereo not given in full),inactive,inactive,inactive,inactive,inactive,inactive,inactive,inactive,inactive,inactive,inactive,inactive,inactive,inactive,inactive,inactive,inactive,inactive,inactive,inactive
C=NC(C(=O)NC1C(=O)N2C1SC(C)(C)C2C(=O)O)c1ccccc1 (stereo not given),inactive,inactive,inactive,inactive,inactive,inactive,inactive,inactive,inactive,inactive,inactive,inactive,inactive,inactive,inactive,inactive,inactive,inactive,inactive,inactive
O=C(O)c1ccc(N[C@@H]2OC[C@@H](O)[C@@H](O)[C@@H]2O)cc1,inactive,inactive,inactive,inactive,inactive,inactive,inactive,inactive,inactive,inactive,inactive,inactive,inactive,inactive,inactive,inactive,inactive,inactive,inactive,inactive
CO/N=C(/C(=O)N[C@@H]1C(=O)N2C(C(=O)O)=C(CSc3cnns3)CS[C@H]12)c1csc(N)n1,inactive,inactive,inactive,inactive,inactive,inactive,inactive,inactive,inactive,inactive,inactive,inactive,inactive,inactive,inactive,inactive,inactive,inactive,inactive,inactive
OCC1O[C@H](Oc2ccc(O)cc2)C(O)C(O)C1O (stereo not given in full),inactive,inactive,inactive,inactive,inactive,inactive,inactive,inactive,inactive,inactive,inactive,inactive,inactive,inactive,inactive,inactive,inactive,inactive,inactive,inactive
CCCCCCCCCCCCCCCC(=O)OC[C@H](O)[C@H]1OC[C@@H](O)[C@@H]1O,inactive,inactive,inactive,inactive,inactive,inactive,inactive,inactive,inactive,inactive,inactive,inactive,inactive,inactive,inactive,inactive,inactive,inactive,inactive,inactive
CNC1C(O)C(OC2C(NC(=O)C(O)CN)CC(N)C(OC3OC(CN)C(O)C(O)C3O)C2O)OCC1(C)O (stereo not given),inactive,inactive,inactive,inactive,inactive,inactive,inactive,inactive,inactive,inactive,inactive,inactive,inactive,inactive,inactive,inactive,inactive,inactive,inactive,inactive
NC(=O)c1ncn(C2OC(CO)C(O)C2O)c1N (stereo not given),inactive,inactive,inactive,inactive,inactive,inactive,inactive,inactive,inactive,inactive,inactive,inactive,inactive,inactive,inactive,inactive,inactive,inactive,inactive,inactive
CO/N=C(/C(=O)N[C@@H]1C(=O)N2C(C(=O)O)=C(CSC(=O)c3ccco3)CSC12)c1csc(N)n1 (stereo not given in full),inactive,inactive,inactive,inactive,inactive,inactive,inactive,inactive,inactive,inactive,inactive,inactive,inactive,inactive,inactive,inactive,inactive,inactive,inactive,inactive
